# Source: PubChem BioAssay
# Hits are enriched below; roughly 2.6% of the tested compounds scored in any of these assays.
# PABP1 MLLE inh = inhibitors of PABP1 MLLE–PAM2 peptide binding, primary screen, biochemical, fluorescence polarization, FITC-PAM2, GST-MLLE; Polyadenylate-binding protein 1 (Homo sapiens), P11940; 360,000 tested, 0.36% active; AID 588489, 2011; inhibition, % at 20 µM; in the data active = inhibition above about 35%, passing the limit was not always enough;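 note: plate controls were DMSO wells with GST-MLLE for no effect and wells lacking GST-MLLE protein for full effect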
# Target sequence (P11940 whole entry, looked up): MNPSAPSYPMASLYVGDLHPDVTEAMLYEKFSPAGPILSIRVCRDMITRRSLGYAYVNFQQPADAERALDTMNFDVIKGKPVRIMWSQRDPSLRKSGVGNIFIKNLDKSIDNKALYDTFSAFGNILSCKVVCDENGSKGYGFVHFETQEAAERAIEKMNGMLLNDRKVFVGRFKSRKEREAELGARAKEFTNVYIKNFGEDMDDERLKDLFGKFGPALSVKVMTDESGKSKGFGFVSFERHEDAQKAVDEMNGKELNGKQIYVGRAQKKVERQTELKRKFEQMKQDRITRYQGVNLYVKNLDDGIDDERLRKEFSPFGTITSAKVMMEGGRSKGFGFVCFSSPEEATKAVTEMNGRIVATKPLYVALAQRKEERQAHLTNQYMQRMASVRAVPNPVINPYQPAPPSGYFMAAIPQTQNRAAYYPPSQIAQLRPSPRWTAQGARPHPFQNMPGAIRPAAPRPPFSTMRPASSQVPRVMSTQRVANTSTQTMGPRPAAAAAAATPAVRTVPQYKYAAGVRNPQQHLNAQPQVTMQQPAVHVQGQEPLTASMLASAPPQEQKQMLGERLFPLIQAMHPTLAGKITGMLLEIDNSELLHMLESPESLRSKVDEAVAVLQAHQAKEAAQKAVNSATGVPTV
# eIF4H inh = human eIF4H binding inhibitors, primary screen, translation initiation inhibitor project, biochemical, uHTS, fluorescence polarization; inhibition, % at 35 µM; 290,000 tested, 0.94% active; AID 2012, 2009; eIF4H fluorescence polarization binding assay;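 note: calls also rest on retests at 20 µM and on dose response follow-up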
# PHOSPHO1 inh = PubChem AID 1565; recombinant PHOSPHO1, absorbance phosphatase assay; Phosphoethanolamine/phosphocholine phosphatase (Homo sapiens), Q8TCT1; inhibition, % at 13.3 µM; 290,000 tested, 1.1% active; in the data active = inhibition above about 60%
# PABP FP inh = PABP poly(A) RNA binding inhibitors, primary screen, biochemical, fluorescence polarization, uHTS | Polyadenylate-binding protein 1 (Homo sapiens), P11940 | inhibition, % at 35 µM | 290,000 tested, 1% active | AID 2014, 2009;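 note: calls also rest on retests at 20 µM and on dose response follow-up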
# CRFR2-BP antag = antagonists of CRF-BP/CRF-R2 complex, primary screen, cell-based, HEK293, calcium dye fluorescence, uHTS; CRF-induced calcium fluorescence; inhibition, % at 11.8 µM; 350,000 tested, 0.59% active;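 active = inhibition of the ligand-induced calcium signal above about 50% at the single tested concentration, limit read from the data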
# * hit, by the source's call; ? = inconclusive; nt = no result shown; + = active, no number. Unless noted, the rule behind the calls is not given here.
SMILES,PABP1 MLLE inh,eIF4H inh,PHOSPHO1 inh,PABP FP inh,CRFR2-BP antag
CC(=Nc1ccccc1C)C1=C(O)CSC1=O,33.2,7.4,54.2,14.5,-16.6
COC/C=C/C1=CC2=CC(=O)C(C)(OC(=O)c3cnc4ccccc4n3)C(=O)C2=CN1c1ccccc1 (stereo not drawn),nt,62.8*,13.3,43.7*,29.4
COc1ccc(/C=C(/CC(=O)Nc2ccccc2)c2nc3ccccc3s2)cc1,-36.6,3.9,-1.0,11.6,16.2
COc1cc(C(c2nnnn2C2CCCC2)N2CCc3ccccc3C2)ccc1O (stereo not drawn),22.6,2.5,77.4*,4.8,-2.2
CC(=O)c1nnn(-c2ccc([N+](=O)[O-])cc2)c1C,8.3,+,-7.7,54.8,4.9
COc1ccc(-c2c(C)nc(N)nc2-c2ccc(OC)cc2O)cc1,31.3,66.1*,51.3,55.4*,-17.4
COc1ccc(CN2CC[C@@H]3CN(C(C)=O)[C@H](c4ccccc4Br)C[C@@H]32)cc1,-16.1,nt,nt,nt,nt
CCn1c(SCC(=O)OC)nc2sc3c(c2c1=O)CCC3,-6.0,71.8*,9.4,16.7,9.2
O=C(O)c1cccc(N2C(=O)c3cc([N+](=O)[O-])cc4cc([N+](=O)[O-])cc(c34)C2=O)c1,-1.8,68.2*,30.5,56.8*,9.8
CCn1c(CSc2nc3ccccc3s2)n[nH]c1=S,2.9,-10.2,95.8*,1.5,-2.5
COc1cc(CN(C2CCCCC2)S(=O)(=O)c2ccc(S(=O)(=O)N(C)C3CCCCC3)cc2)cc(OC)c1OC,6.5,15.0,4.1,2.7,-15.9
COC(=O)c1cc(-c2ccccc2)sc1NC(=O)CN1C(=O)c2ccccc2C1=O,36.3*,-7.7,-100.4,-5.5,34.8
Cc1ccc(-c2csc3ncn(CC#N)c(=O)c23)cc1C,-10.3,54.0*,nt,34.3*,-8.2
COCCNC(=O)C1(C)CCCN(C(=O)c2ccco2)C1 (stereo not drawn),4.2,nt,nt,nt,nt
c1ccc(CCNc2ccccc2)cc1,nt,1.3,43.6,24.4,nt
Cc1c(C(=O)NC(=S)Nc2ccc3c4c(cccc24)CC3)cccc1[N+](=O)[O-],41.6*,26.3,25.3,1.4,-19.9
O=C(CNc1ccccc1)N/N=C/c1ccc([N+](=O)[O-])o1,6.6,23.0,-4.0,12.9,85.4*
Cc1ccnc(NC(=O)c2ccc(S(=O)(=O)c3ccccc3)cc2)c1,-3.0,2.1,61.0*,0.4,8.5
CCCCN(C=O)c1c(CC)nc2c(OCc3ccc(Cl)cc3)cccn12,-8.7,nt,nt,nt,nt
Cc1ccc(N/N=C2/CCCNC2=O)cc1,23.9,0.6,93.0*,9.6,45.0
Cc1ccc(NC(=S)NNC(=O)Cn2nc([N+](=O)[O-])cc2C)cc1,-1.6,-3.9,96.2*,-14.5,25.8
O=C(Cc1nnc(NC(=O)c2ccccc2)s1)N/N=C/c1ccco1,-12.9,82.5,-6.6,6.2*,-36.1
CC1(C(=O)NS(=O)(=O)Cc2ccccc2C(F)(F)F)CCN1C(=O)Cc1cccs1 (stereo not drawn),2.9,nt,nt,nt,nt
CCCCN(C(=O)CSc1nnnn1C)c1c(N)n(Cc2ccccc2)c(=O)[nH]c1=O,-3.1,-9.5,-5.6,0.3,4.9
Cn1c(=O)[nH]c(=O)c2c1nc(SCCN1CCCCC1)n2CCCc1ccccc1,11.2,-4.5,87.7*,-10.5,15.9
SMILES,PABP1 MLLE inh,eIF4H inh,PHOSPHO1 inh,PABP FP inh,CRFR2-BP antag
CCOCCCNC(=O)N[C@H](C(=O)OC)C(C)CC (stereo partly drawn),12.9,-3.1,40.9,-13.4,10.7
Cc1nc(SCC(=O)NCc2ccco2)c2c(C)c(C)sc2n1,2.0,-1.7,-3.3,-3.9,5.1
O=C(O)CCC(=O)Nc1ccc(Br)c(Cl)c1,-0.1,-9.4,6.2,-13.5,67.5*
CCc1nc2ccc(C(=O)N3CCN(S(=O)(=O)CC)CC3)cn2c1N(CCC(C)C)CCN(C)C,6.7,nt,nt,nt,nt
Cn1c(N)c(C(=O)CSc2nnc(C3CC3)n2Cc2ccccc2)c(=O)n(C)c1=O,-6.9,nt,nt,nt,-7.3
N#C/C(=C\c1ccccn1)c1nc2ccccc2s1,-40.0,?,27.9,?,-221.9
O=C1/C(=C/c2ccccn2)SC(=S)N1Nc1ncc(C(F)(F)F)cc1Cl,4.4,nt,nt,nt,-2.4
Cc1ccc(-c2csc3ncnc(OCC(=O)NC(=O)NCc4ccco4)c23)cc1,1.6,20.6*,29.6,50.9,2.2
CCc1nc2c(OCC(=O)C(C)(C)C)cccn2c1N(C)C(=O)C(C)C,-7.2,nt,nt,nt,nt
Cc1cc(C(F)(F)F)nn1Cc1n[nH]c(=S)n1-c1cccc(Cl)c1,-59.0,-5.3,84.1*,-8.3,1.1
O=C(CCN1C(=O)C2CC=C(Cl)CC2C1=O)NCc1ccco1 (stereo not drawn),6.7,10.1,29.0,-1.5,-5.1
C/C(N)=C(/C#N)C(=O)CSc1nnc(C)n1-c1ccccc1,12.2,16.1,-11.6,-4.2,11.3
COC(=O)Nc1nnc(-c2ccncc2)s1,36.3*,-8.3,62.3*,10.7,-2.5
O=C(NC1CCC(O)CC1)c1cc(-c2ccco2)nc2ccccc12 (stereo not drawn),10.0,85.4*,20.4,4.8*,12.2
CC(/C=N/n1c(-c2cc(C)[nH]n2)n[nH]c1=S)=C\c1ccccc1,-29.9,+,46.8,64.4*,-7.1
CCCNC(=O)c1cc(C2CCCN(C(=O)c3ccc(OC)cc3)C2)on1 (stereo not drawn),11.7,nt,nt,nt,nt
COc1ccccc1-n1c(SC)nc2c(sc(=S)n2-c2ccccc2)c1=O,17.9,-7.8,27.3,4.4,21.2
COc1ccc(-n2sc3ccccc3c2=O)cc1,35.9,nt,nt,nt,-0.9
O=C(Nc1ccccc1Oc1cccnc1)C1CCCN(Cc2ccccc2O)C1 (stereo not drawn),-8.4,3.8,56.2,7.2,98.8*
CCCNC(=O)C1(C)CCN(C(=O)c2sccc2C)C1 (stereo not drawn),-12.1,nt,nt,nt,nt
Cc1[nH]n(C2=NCCS2)c(=O)c1N=Nc1ccccc1,40.2*,1.3,-117.1,10.8,6.2
CCC(=O)Nc1cc(Cl)ccc1N1CCN(C(=O)CC)CC1,-0.1,-10.0,9.7,-3.2,81.3*
COc1ccc(C=CC(=O)c2ccc(OC)c(OC)c2O)cc1OC,27.4,nt,nt,nt,-16.4
O=C(COC(=O)/C=C/c1cccc(F)c1)NCc1ccc2c(c1)OCO2,3.8,nt,nt,nt,-5.0
COc1ccc(Cc2nn3c(Cn4nnc5ccccc54)nnc3s2)cc1,14.6,5.6,68.9*,3.0,1.8
CCOC(=O)CSc1n[nH]c(NC(=O)c2cccc(C)c2)n1,2.5,-5.0,60.5*,13.1,-11.8
